{"source": "PubChem BioAssay", "data": [{"experiment": "S6 kinase pathway phospho-S6 level changes – cell-based, A549, cytoblot, luminescence, serum-stimulated, primary screen (AID 1158);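 note: serum-stimulated A549 lung adenocarcinoma cells; signal is phosphorylated S6 detected by cytoblot immunostaining with HRP secondary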", "details": "5 h, higher = more signal", "values": [{"smiles": "C=CCN1C(=O)[C@]2(O[C@H](CCO)[C@@H]([Si](C)(C)c3ccc(OC)cc3)[C@@H]2C)c2cc(N3C(=O)c4cccc5cccc3c45)ccc21", "z-score": 1.03}, {"smiles": "C[N+](C)(C)CCCCNC(=O)[C@H]1C[C@H]2C(=O)N[C@@H](Cc3ccccc3)C(=O)N2[C@H]1c1ccc(O)cc1", "z-score": 0.149}, {"smiles": "COC(=O)[C@@]1(Cc2ccc(F)cc2)[C@H]2c3cc(C(=O)N4CCCC4)n(Cc4cc(C)n(C)n4)c3C[C@H]2CN1C(=O)c1ccccc1", "z-score": -0.301}, {"smiles": "Cc1ccc(S[C@]2(C(=O)NCC(F)(F)F)CC(=O)N(C(C)C)[C@@H]2c2ccc(CO)cc2I)cc1", "z-score": 0.303}, {"smiles": "CO[C@H]1O[C@H](CO)[C@@H](OC(=O)Nc2ccc(Br)cc2)[C@H](OC(=O)c2cc3ccccc3[nH]2)[C@H]1OC(=O)c1cc2ccccc2[nH]1", "z-score": 1.16}, {"smiles": "COc1ccc(CCNC(=O)[C@@]2(Sc3ccc(C)cc3)CC(=O)N(C3CCCCC3)[C@@H]2c2ccc(CO)cc2I)cc1", "z-score": -0.012}, {"smiles": "CC(C)c1ccc(NN2C(C(O)c3cc(C(F)(F)F)cc(C(F)(F)F)c3)C=CC3C(=O)N(c4ccccc4)C(=O)C32)cc1", "note": "(stereo unspecified)", "z-score": 0.122}, {"smiles": "COc1ccc([C@H]2OC[C@@H]3CC4(CC=CC4)C(=O)N32)cc1", "z-score": -0.516}, {"smiles": "CN1C(=O)C2C=CC(C(O)C3CC=CCC3)N(NC(=O)OC(C)(C)C)C2C1=O", "note": "(stereo unspecified)", "z-score": -1.01}, {"smiles": "N#Cc1ccc(NN2C(C(O)c3c(F)cccc3Cl)C=CC3C(=O)N(c4ccccc4)C(=O)C32)cc1", "note": "(stereo unspecified)", "z-score": -1.17}, {"smiles": "CCOC(=O)C1=CCC(c2ccccc2)N(S(=O)(=O)CC[Si](C)(C)C)C1", "note": "(stereo unspecified)", "z-score": -0.215}]}]}
